# The list is not random: actives were taken first. Their share in the collection is about 10%.
# IMPase inh: qHTS Assay for Identifying the Cell-Membrane Permeable IMPase Inhibitors. AID 901, 2007. 120,000 tested, under 10 active. Inositol monophosphatase 1 (Rattus norvegicus), P97697. CHO-M1 cells, IP1 accumulation, HTRF TR-FRET ratio. inhibition (IP1 accumulation), % at 46.1 µM; active means well fitted curve in the direction sought with a large enough effect in the signal ratio, not every such curve was filed as active; inconclusive means small, poorly fitted or top-dose-only effect, or a change in a side signal; inactive means no such curve, though single readings can be large or run the other way; the % refers to the signal ratio;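 further: cells stimulated with carbachol in lithium chloride buffer; plate controls were DMSO basal wells for no effect and reference inhibitor wells for full effect; higher means more IMPase inhibition seen as more IP1 and lower FRET ratio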
#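 Cellular IMPase inhibition is scored as a rise in cytosolic IP1, detected by competitive TR-FRET between d2-labelled IP1 and a europium anti-IP1 antibody. M1-expressing CHO cells were stimulated with carbachol for 30 min at 37C, with lithium (50 mM LiCl) present in the buffer.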
# HPGD block: qHTS Assay for Inhibitors of HPGD (15-Hydroxyprostaglandin Dehydrogenase). 15-hydroxyprostaglandin dehydrogenase [NAD(+)] (Homo sapiens), P15428. purified HPGD, NADH fluorescence kinetic, PGE2 substrate. Potency, µM, inactives show at the top dose activity change, negative = inhibition, hits mostly inhibitors. 150,000 compounds, 4.3% hits; further: potency means the concentration at half of the fitted maximal effect
# Target sequence (P15428 whole entry, looked up): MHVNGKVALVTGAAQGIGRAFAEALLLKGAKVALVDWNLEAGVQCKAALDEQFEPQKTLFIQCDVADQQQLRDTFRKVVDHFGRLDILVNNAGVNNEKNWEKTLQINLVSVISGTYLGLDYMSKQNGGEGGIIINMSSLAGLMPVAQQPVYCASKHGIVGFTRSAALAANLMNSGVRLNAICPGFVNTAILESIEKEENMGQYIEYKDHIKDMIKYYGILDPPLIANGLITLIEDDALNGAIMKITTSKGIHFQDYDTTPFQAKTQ
#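 20 nM HPGD preincubated 15 min at room temperature with compound in 50 mM Tris-HCl pH 8, 0.01% Tween 20. Started with 1 mM NAD+ and 30 uM prostaglandin E2; NADH fluorescence (360/450 nm) read 5 times over 30-s intervals, last minus first.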
# PNC inhibitor: High Content Assay for Compounds that inhibit the Assembly of the Perinucleolar Compartment. PC3M PTB-GFP, PNC prevalence imaging, 16 h; stronger effect = lower value. activity change (PNC), negative = inhibition, % at 10 µM. 140,000 compounds, 3.1% hits;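 active means readout at or below -70, meaning at least 70% loss of cells showing the perinucleolar compartment, a nuclear body marking cancer cells; inconclusive means readout between -30 and a set limit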;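 further: plate controls were DMSO wells for no effect and camptothecin positive control wells for full effect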
#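 Compounds are pinned in duplicate onto adhered PC3M cells stably expressing GFP-tagged PTB and incubated 16 h at 37 C. Cells are then fixed, nuclei stained with Hoechst, and PNC-positive cells counted.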
# ALDH1A1 block: qHTS Assay for Inhibitors of Aldehyde Dehydrogenase 1 (ALDH1A1); Aldehyde dehydrogenase 1A1 (Homo sapiens), P00352; Purified ALDH1A1, NADH fluorescence, propionaldehyde substrate; Potency, µM (highest dose often 75.3 µM), inactives show at the top dose activity, negative = inhibition, usual class: inhibitors; 220,000 compounds, 7.3% hits; AID 1030, 2008;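 further: potency means the concentration at half of the fitted maximal effect; plate controls were no enzyme wells and a reference inhibitor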
# Target sequence (P00352 whole entry, looked up): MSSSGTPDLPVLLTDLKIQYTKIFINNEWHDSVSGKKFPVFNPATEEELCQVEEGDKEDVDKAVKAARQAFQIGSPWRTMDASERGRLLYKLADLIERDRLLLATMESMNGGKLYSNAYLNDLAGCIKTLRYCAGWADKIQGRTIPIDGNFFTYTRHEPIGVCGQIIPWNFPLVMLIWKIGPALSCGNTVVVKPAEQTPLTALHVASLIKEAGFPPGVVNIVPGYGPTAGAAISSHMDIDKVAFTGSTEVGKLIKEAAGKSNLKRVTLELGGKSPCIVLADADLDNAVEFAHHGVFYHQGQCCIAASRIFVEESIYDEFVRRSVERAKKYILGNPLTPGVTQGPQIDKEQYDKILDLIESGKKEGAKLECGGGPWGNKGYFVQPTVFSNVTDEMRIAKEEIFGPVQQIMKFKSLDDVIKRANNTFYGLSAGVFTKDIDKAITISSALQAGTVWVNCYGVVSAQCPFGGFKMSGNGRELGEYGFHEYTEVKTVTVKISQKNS
# Lamin A splicing: qHTS Assay for Modulators of Lamin A Splicing | HeLa LMNA splicing GFP/RFP minigene ratio, 48 h | Potency, µM (titrated, usually from 46.1 µM), inactives show at the highest dose ratio change, negative = inhibition, usual class: inhibitors | 200,000 compounds, 0.01% hits | AID 1487, 2009; active means well fitted inhibition curve with a large enough effect in the signal ratio, with a control signal flat, not every such curve was filed as active; inconclusive means small, poorly fitted or top-dose-only effect, or effect the other way, or a change in a side signal; the % refers to the signal ratio; further: potency means the concentration at half of the fitted maximal effect
#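 S3 HeLa cells stably expressing lamin A-EGFP splicing minigene plus DsRed2, 600 cells/well, 48 h compound exposure at 37C. Laser-scanning cytometry; analysed as GFP (500-530 nm)/RFP (575-640 nm) total intensity ratio; 0.5% DMSO vehicle.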
# Luc counter: Counterscreen for Luciferase (Kinase-Glo TM) Inhibition | Luciferin 4-monooxygenase (Photuris pensylvanica), Q27757 | Kinase-Glo luciferase, ATP luminescence, 8 min | Potency, µM (series often up to 38.3 µM), inactives show at the highest dose activity change, negative = inhibition, usual class: inhibitors | 200,000 compounds, 0.28% hits; active means well fitted inhibition curve with a large enough effect; inconclusive means small, poorly fitted or top-dose-only effect; further: potency means the concentration at half of the fitted maximal effect; nearly all actives have a fitted effect of over 60% in size
#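 Compound is pinned into ATP-containing buffer (10 uM ATP, imidazole pH 7.2, 7 mM MgCl2). Kinase-Glo luciferase reagent is then added. Light output is recorded following an 8-min room-temperature incubation.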
# Active calls of the source: *; ? = inconclusive; · = no result shown; [ ] = remark or other dose. Unless noted, the call rests on the fitted dose curve; in most records, active means well fitted inhibition curve with a large enough effect (not every such curve was filed as active); inconclusive means small, poorly fitted or top-dose-only effect, or another doubt; inactive means no such curve, though single readings can be large or run the other way. Unless noted, on the % scale 0 is the no-effect control and ±100 the full control effect.
SMILES,IMPase inh,HPGD block,PNC inhibitor,ALDH1A1 block,Lamin A splicing,Luc counter
COC(=O)c1sc(NC(=O)c2cc(-c3ccccc3)nc3ccccc23)c(C#N)c1C,3,3.5µM*,19,14µM*,?,0%
COc1ccc(S(=O)(=O)CCC(=O)NCCc2ccc(C)cc2)cc1,7,-11%,24,25µM*,-4%,-2%
COc1ccccc1NC(=S)NNC(=O)c1ccncc1,·,·,·,-1%,-5%[46 µM],1%
COc1ccc(C(=O)OCCN2CCCCC2)cc1,·,·,·,4%,17%[46 µM],-1%
CCOc1ccc2cc(-c3nnc(Nc4ccccc4F)s3)c(=O)oc2c1,-12,·,·,·,·,·
COC(=O)Nc1nc(C)c(C(=O)c2ccccc2)s1,-3,-18%,?,-2%,-24%,-2%
CN1C2CCC1CC(OC(=O)c1c[nH]c3ccccc13)C2 (stereo not given),10,-10%,-89*,-9%,?,-4%
C#CCOCCOCCOCCNc1nc(N2CCN(C(=O)[C@H](CCCCN)n3cc(C(N)[C@H](C)CC)nn3)CC2)nc(N2CCN(C(=O)[C@H](CCC(=O)O)n3cc(C(N)[C@H](C)CC)nn3)CC2)n1 (stereo not given in full),·,·,·,22µM*,·,·
CCOc1ccc(/C=C/C(=O)NCCc2ccc(OC)c(OC)c2)cc1,·,-5%,?,2%,?,-2%
Cc1ccc(NC(=S)NNC(=S)Nc2ccc(C)cc2C)cc1,·,·,·,0.45µM*,·,0%
Cc1ccccc1C1CC(=O)Oc2cc(C)c(Cl)c(C)c21 (stereo not given),·,-1%,·,4%,·,0%[39.9 µM]
O=S(=O)(c1ccc(NC(=S)N/N=C/c2ccc(N3CCOCC3)cc2)cc1)N1CCOCC1,·,?,-13,?,?,-1%
CCOC(=O)/C(C#N)=C1/C=CN(c2ccccc2)C=N1,4,-15%,-10,?,15%,-2%
O=C(CN1CCOCC1)Nc1ccc(OCc2ccccc2)cc1,4,-15%,6,13µM*,21%,-2%
CCNc1nc(N)nc(Oc2ccc(OCc3ccccc3)nn2)n1,1,-21%,29,-5%,9%,2%
CN(C)C(=O)CSc1nnc2sc3ccccc3n12,1,-11%,2,-7%,0%,0%
COc1cccc(-c2csc(NC(C)=O)n2)c1,-17,?,-5,11µM*,-10%,0%
COc1ccccc1NC(=S)NC(C)=O,·,·,·,9%,-16%[46 µM],1%
COC(=O)c1c(-c2ccccc2Cl)noc1/C=C/N(C)C,·,·,·,1.3µM*,23%[46 µM],1%
CNc1ccc(Br)cc(C(=O)/C=C/c2ccc3c(c2)OCO3)c1=O,5,16µM*,42,6.3µM*,?,-7%
COc1cccc(CNc2sc3c(c2C(=O)Nc2ccc(OC)cc2OC)CCC3)c1,·,·,·,·,-3%[46 µM],·
CC1(C(=O)O)COC(c2ccc([N+](=O)[O-])cc2)OC1 (stereo not given),-1,-6%,-24,-1%,-6%,4%
CCn1cc(S(=O)(=O)c2ccc(Cl)cc2)c(=O)c2cc(F)c(N3CCOCC3)cc21,·,·,·,·,-6%[46 µM],·
COc1ccc(C(=O)N2CCC3(CCCN(Cc4ccccc4OC)C3)CC2)cc1,·,-3%,·,1%,·,-3%
O=C(NNS(=O)(=O)c1ccc(Cl)cc1)c1cnn(-c2ccccc2)c1-n1cccc1,0,-9%,74,2µM*,9%,-2%
SMILES,IMPase inh,HPGD block,PNC inhibitor,ALDH1A1 block,Lamin A splicing,Luc counter
Cc1cccc(NC(=O)CSc2nnc(CNC(=O)c3c(F)cccc3Cl)o2)c1C,-8,·,·,·,·,·
COc1ccc(NC(=S)N/N=C/c2cccn2Cc2ccc(F)cc2)cc1,·,·,·,40µM*,1%[46 µM],1%
Oc1ccccc1C(Sc1nc2ccccc2s1)Sc1nc2ccccc2s1,·,4µM*,·,0.71µM*,·,-4%[7.66 µM]
CS(=O)(=O)N(Cc1ccc(C(=O)NCc2ccco2)cc1)c1ccccc1,3,28µM*,77,8%,-10%,1%
N#CCCN(C(=O)CO/N=C/c1cccc([N+](=O)[O-])c1)c1ccccc1,·,·,·,25µM*,?,-2%
CC(C)c1ccccc1Oc1c(C(F)(F)F)oc2c(CN3CCN(C)CC3)c(O)ccc2c1=O,-6,·,·,·,·,·
N#CC1=C(SCC(=O)NC2CC2)NC(=O)C(C#N)C12CCCCC2 (stereo not given),1,-4%,21,13µM*,9%,0%
COc1ccc(NC(=O)CSc2nc(-c3cccs3)cc(C(F)(F)F)n2)c(OC)c1,2,·,·,·,·,·
Cc1nc2sccn2c1-c1csc(NCc2ccccc2)n1,12,-21%,-3,11µM*,21%,-3%
CCCC[C@@H](C=O)NC(=O)[C@H](CC(C)C)NC(=O)OCc1ccccc1,·,·,·,-15%,·,·
CCCOCC(C)O (stereo not given),·,0%,·,-4%,·,·
Cc1ccc(SCc2ccc(C(=O)Nc3ccccc3C(=O)NC(C)C)cc2)cc1,-19,·,-87*,3%,-14%,·
COc1ccc(C(=O)NCCn2cc(SCC(=O)NCc3ccco3)c3ccccc32)cc1,0,-17%,-2,25µM*,?,1%
COCc1cc(C)nc2sc(C(=O)N3CCCC3)c(N)c12,4,2.5µM*,-117*,?,3%,-3%
C[C@]12C[C@H](O)CC(CO)(CO)C1[C@H](O)C[C@@]13CC4[C@@H](CC12)[C@@]4(C)C3 (stereo not given in full),·,1%,·,-11%,·,2%
O=C(CNC(=O)c1ccc(Cl)cc1)OCc1cc(=O)n2nc(C3CC3)sc2n1,·,·,·,·,13%[46 µM],·
Cc1cc(NC(=O)CSc2ccc(F)cc2)no1,·,·,·,-3%,·,-1%
CCc1ccc(Sc2cc(C(=O)NCc3ccccc3OC)c3ccccc3n2)cc1,·,·,·,·,-18%[46 µM],·
COc1ccc(-c2c(C)c3ccc(OCC(C)=O)cc3oc2=O)cc1,·,·,·,?,?,-1%
COCc1cc(C)nc(OCC(=O)N/N=C/c2ccc(-c3cc([N+](=O)[O-])ccc3C)o2)c1C#N,-1,-25%,-6,-7%,-13%,1%
CC1CC(C)CN(C(=O)c2ccc(CSc3nc4ccncc4[nH]3)cc2)C1 (stereo not given),·,5.6µM*,39,0%,?,1%
COc1ccc(C(=O)NC(=S)NCc2ccccc2)cc1OC,·,·,·,?,?,-1%
